# Test results: PMC5700166
# Substitutions are numbered along the chain they refer to.
# How the values were obtained:
# Assay in all cases: protein-binding microarray (PBM); PBM: ~300 nM protein, 6 mM HEPES pH 7.8, 80 mM KCl, 0.5 mM EDTA, 0.5 mM EGTA, 6% glycerol, 35 ng/ul poly-dIdC, 1% milk, 1 h, room temperature; Ap Aiptasia and Nv Nematostella (sea anemones) / Co Capsaspora / Aq Amphimedon (sponge) / Dm Drosophila / Hu human; RHD is the Rel homology domain; high values mean tight binding
# Conditions in all cases: dsDNA, one strand shown
# [1] = target: T1, GST-Ap-NF-kB RHD (Exaiptasia pallida (Aiptasia), UniProt A0A913YAJ5 2-422)
# T1 sequence: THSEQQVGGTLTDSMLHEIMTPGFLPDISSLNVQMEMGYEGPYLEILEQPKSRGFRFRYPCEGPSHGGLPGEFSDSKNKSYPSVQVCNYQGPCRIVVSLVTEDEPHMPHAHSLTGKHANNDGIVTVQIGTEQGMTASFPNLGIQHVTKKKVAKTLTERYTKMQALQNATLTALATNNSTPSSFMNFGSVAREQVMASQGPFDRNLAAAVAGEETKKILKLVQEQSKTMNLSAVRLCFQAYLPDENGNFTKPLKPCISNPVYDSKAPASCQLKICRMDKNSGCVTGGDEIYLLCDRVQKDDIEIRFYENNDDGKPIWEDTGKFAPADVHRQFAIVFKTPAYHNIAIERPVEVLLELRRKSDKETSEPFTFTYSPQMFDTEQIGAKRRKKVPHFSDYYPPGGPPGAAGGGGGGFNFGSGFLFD
# [2] = target: T2, GST-Nv-NF-kB (Cys allele) (Nematostella vectensis, UniProt E5G601 2-411)
# T2 sequence: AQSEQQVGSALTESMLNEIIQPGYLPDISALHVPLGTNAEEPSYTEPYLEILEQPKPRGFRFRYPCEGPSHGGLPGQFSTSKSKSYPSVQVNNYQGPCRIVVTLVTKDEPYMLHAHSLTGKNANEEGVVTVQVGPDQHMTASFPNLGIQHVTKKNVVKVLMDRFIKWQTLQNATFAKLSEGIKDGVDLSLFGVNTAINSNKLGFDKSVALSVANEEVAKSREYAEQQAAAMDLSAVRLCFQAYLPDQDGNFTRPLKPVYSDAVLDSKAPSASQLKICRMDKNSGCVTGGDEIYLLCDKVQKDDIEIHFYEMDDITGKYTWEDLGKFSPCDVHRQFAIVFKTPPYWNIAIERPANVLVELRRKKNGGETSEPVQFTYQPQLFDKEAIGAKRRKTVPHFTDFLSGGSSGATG
# [3] = target: T3, GST-Nv-NF-kB (Ser allele) (Nematostella vectensis, UniProt A7UNT2 2-411)
# T3 sequence: T2 sequence with Q21R, C66S, S207N, E215Q, V217A, E225K, A268E, D399E
# [4] = target: T4, GST-Co-NF-kB (Capsaspora owczarzaki, UniProt F1ARL5 200-546)
# T4 sequence: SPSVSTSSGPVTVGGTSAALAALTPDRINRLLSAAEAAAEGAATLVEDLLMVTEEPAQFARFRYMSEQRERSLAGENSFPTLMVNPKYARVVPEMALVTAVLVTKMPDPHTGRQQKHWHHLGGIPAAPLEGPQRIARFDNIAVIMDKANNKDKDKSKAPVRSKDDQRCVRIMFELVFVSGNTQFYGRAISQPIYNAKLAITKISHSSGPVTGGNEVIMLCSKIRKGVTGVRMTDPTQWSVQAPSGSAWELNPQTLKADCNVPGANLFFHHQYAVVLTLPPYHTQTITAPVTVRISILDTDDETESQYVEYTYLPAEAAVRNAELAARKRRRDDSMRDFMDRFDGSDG
# [5] = target: T5, GST-Dm-Relish (Drosophila melanogaster, UniProt Q94527 99-473)
# T5 sequence: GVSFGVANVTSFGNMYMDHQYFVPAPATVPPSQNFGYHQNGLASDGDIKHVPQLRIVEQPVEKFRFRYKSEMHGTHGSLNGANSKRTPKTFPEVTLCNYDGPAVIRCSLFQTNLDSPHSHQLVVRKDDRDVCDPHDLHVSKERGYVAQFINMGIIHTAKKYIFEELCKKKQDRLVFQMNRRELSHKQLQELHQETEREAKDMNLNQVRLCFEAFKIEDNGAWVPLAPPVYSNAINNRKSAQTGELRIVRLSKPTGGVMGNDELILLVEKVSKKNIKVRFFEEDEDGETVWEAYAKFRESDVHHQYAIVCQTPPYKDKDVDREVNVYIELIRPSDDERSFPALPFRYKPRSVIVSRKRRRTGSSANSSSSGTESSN
# [6] = target: T6, GST-Aq-NF-kB (Amphimedon queenslandica, UniProt A9Y5G7 2-389)
# T6 sequence: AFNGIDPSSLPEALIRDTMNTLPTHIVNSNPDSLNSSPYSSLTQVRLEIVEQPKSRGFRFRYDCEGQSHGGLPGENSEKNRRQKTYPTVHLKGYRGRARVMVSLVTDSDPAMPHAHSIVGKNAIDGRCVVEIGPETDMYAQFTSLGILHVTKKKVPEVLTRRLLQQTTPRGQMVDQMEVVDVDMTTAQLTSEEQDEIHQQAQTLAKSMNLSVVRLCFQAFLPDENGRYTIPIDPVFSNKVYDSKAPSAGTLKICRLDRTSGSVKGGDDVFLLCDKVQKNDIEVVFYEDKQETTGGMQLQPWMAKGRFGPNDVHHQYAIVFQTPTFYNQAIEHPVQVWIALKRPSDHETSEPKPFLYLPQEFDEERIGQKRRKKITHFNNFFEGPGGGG
# [7] = target: GST-Hu-p50 (Homo sapiens, UniProt P19838 7-356)
# GST-Hu-p50, sequence (P19838 7-356): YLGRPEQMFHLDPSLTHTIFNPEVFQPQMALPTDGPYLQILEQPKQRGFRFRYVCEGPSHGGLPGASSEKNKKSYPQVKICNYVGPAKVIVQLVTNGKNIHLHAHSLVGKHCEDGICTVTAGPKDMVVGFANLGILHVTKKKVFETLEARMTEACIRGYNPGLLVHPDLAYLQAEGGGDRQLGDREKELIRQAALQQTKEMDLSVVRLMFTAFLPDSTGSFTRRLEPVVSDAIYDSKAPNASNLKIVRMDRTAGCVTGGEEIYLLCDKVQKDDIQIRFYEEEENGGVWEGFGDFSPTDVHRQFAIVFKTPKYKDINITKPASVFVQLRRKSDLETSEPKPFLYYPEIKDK
Sequence,binding signal [1] [z-score],binding signal [2] [z-score],binding signal [3] [z-score],binding signal [4] [z-score],binding signal [5] [z-score],binding signal [6] [z-score],binding signal [7] [z-score]
CCGATTAACATCAGGGGAACAAATGATGTTAATCGGGTCTTGATTCGCTTGACGCTGCTG,3.88,4.83,5.44,7.72,3.13,4.15,3.24
CCGATTAACATCAGGGGGAGGAATGATGTTAATCGGGTCTTGATTCGCTTGACGCTGCTG,5.2,4.58,6.46,7.99,2.99,4.59,4.89
CCGATTAACATCAGGGGATTCTATGATGTTAATCGGGTCTTGATTCGCTTGACGCTGCTG,8.9,9.25,11.1,3.26,7.72,6.2,6.98
CCGATTAACATCACGGAAATCCCTGATGTTAATCGGGTCTTGATTCGCTTGACGCTGCTG,4.3,3.8,2.78,1.09,6.96,6.11,3.58
CCGATTAACATCACCCCGTCCCCTGATGTTAATCGGGTCTTGATTCGCTTGACGCTGCTG,4.62,3.83,3.99,3.98,2.65,4.15,3.21
CCGATTAACATCAAACATTCCCTTGATGTTAATCGGGTCTTGATTCGCTTGACGCTGCTG,2.36,4.96,4.25,1.95,2.37,5.41,3.27
CCGATTAACATCAAAAAGTCCCCTGATGTTAATCGGGTCTTGATTCGCTTGACGCTGCTG,9.45,10.8,11.1,5.57,10,8.93,7.85
CCGATTAACATCAAATTTCCCAATGATGTTAATCGGGTCTTGATTCGCTTGACGCTGCTG,2.25,4.12,3.77,3.94,2.51,3.58,3.39
CCGATTAACATCAAATTCCCAATTGATGTTAATCGGGTCTTGATTCGCTTGACGCTGCTG,1.09,3.19,3.78,2.62,3.56,2.06,2.67
CCGATTAACATCAATCTTCCCCCTGATGTTAATCGGGTCTTGATTCGCTTGACGCTGCTG,5.77,6.99,7.73,9.37,4.07,6.23,6.3
CCGATTAACATCAGGGGAACGCATGATGTTAATCGGGTCTTGATTCGCTTGACGCTGCTG,5.31,5.4,6.49,4.99,2.68,3.75,4.2
CCGATTAACATCAAACATTCCCATGATGTTAATCGGGTCTTGATTCGCTTGACGCTGCTG,1.96,3.21,2.5,2.38,1.59,3.52,2.11
